The values that follow come from article PMC4081100, “A DNA-binding-site landscape and regulatory network analysis for NAC transcription factors in Arabidopsis thaliana”.

Holding throughout (test): universal protein binding microarray (PBM); transcription factors of Arabidopsis thaliana; high values mean tight binding
In one test the target is T1, GST-ANAC092(1-176) (Arabidopsis thaliana, UniProt Q9FKA0 1-176).
T1 sequence: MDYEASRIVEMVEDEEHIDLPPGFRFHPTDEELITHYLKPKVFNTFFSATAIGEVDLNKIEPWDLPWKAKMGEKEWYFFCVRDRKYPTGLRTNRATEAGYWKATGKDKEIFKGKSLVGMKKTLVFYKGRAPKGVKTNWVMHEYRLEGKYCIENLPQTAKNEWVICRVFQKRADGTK
To be noted: protein: recombinant; tags: GST; chain copies: 2; dsDNA, one strand shown. The method, boiled down:
(§1)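 Each value is a normalised enrichment score (E-score) describing binding. The GST-tagged proteins, NAC-domain, full-length or DNA-binding-domain, were induced in cells (zinc-finger proteins with zinc acetate added) and purified on glutathione–Sepharose 4B. They were applied at 200 to 500 nM final, in duplicate, to double-stranded custom all-10-mer Agilent 4 × 180K arrays, and gapped and ungapped 8-mers were scored.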

Another test concerns the target GST-WRKY1(266-371) (Arabidopsis thaliana, UniProt Q9SI37 266-371). To be noted: protein: recombinant; tags: GST; dsDNA, one strand shown. The method, boiled down: as §1
Test [1] deals with T2, GST-ANAC092(1-285) full length (Arabidopsis thaliana, UniProt Q9FKA0 1-285).
T2 sequence: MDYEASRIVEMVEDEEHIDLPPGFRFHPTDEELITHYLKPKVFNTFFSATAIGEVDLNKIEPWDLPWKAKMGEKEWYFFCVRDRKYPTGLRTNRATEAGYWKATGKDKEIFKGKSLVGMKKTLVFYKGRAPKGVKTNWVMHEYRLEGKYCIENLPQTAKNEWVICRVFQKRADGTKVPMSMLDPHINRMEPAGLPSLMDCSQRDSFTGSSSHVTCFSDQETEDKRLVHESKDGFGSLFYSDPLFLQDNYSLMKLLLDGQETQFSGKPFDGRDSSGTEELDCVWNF
The settings on record: protein: recombinant; tags: GST; chain copies: 2; dsDNA, one strand shown. In short, it runs like this:
as §1

Another test concerns the target GST-NTL6(1-168) (Arabidopsis thaliana, UniProt Q9SCK6 1-168). The settings on record: protein: recombinant; tags: GST; chain copies: 2; dsDNA, one strand shown. In short, it runs like this:
as §1

In the next test the target is T3, GST-ANAC019 NAC domain (Arabidopsis thaliana, UniProt Q9C932 14-162).
T3 sequence: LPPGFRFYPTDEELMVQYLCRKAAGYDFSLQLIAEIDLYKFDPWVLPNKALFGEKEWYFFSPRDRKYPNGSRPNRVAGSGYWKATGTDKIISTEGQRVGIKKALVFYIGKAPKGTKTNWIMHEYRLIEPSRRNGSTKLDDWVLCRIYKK
To be noted: protein: recombinant; tags: GST; chain copies: 2; dsDNA, one strand shown. The method, boiled down:
as §1

Another test deals with T4, GST-NAP(1-166) (Arabidopsis thaliana, UniProt O49255 1-166).
T4 sequence: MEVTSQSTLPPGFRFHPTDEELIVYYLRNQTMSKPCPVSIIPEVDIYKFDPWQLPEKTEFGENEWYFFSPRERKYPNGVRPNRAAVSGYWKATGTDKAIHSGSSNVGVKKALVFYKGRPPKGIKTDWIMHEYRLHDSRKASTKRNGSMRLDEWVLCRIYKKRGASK
The settings on record: protein: recombinant; tags: GST; chain copies: 2; dsDNA, one strand shown. The method, boiled down: as §1

Another test concerns the target T5, GST-NTL8 NAC domain (Arabidopsis thaliana, UniProt Q9XIN7 14-156).
T5 sequence: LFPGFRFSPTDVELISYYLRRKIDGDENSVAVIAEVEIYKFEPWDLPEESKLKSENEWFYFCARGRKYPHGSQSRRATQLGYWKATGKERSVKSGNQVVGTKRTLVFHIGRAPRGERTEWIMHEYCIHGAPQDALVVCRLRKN
The settings on record: protein: recombinant; tags: GST; chain copies: 2; dsDNA, one strand shown. The method, boiled down: as §1

Another test deals with T6, GST-ATAF1 NAC domain (Arabidopsis thaliana, UniProt Q39013 7-158).
T6 sequence: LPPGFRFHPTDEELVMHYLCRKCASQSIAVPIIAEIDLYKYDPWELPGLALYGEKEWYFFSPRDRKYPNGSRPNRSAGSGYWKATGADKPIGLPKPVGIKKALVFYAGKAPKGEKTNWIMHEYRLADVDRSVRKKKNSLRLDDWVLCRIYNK
To be noted: protein: recombinant; tags: GST; chain copies: 2; dsDNA, one strand shown. In short, it runs like this:
as §1

The next test deals with T7, GST-NST2(1-184) (Arabidopsis thaliana, UniProt Q9M274 1-184).
T7 sequence: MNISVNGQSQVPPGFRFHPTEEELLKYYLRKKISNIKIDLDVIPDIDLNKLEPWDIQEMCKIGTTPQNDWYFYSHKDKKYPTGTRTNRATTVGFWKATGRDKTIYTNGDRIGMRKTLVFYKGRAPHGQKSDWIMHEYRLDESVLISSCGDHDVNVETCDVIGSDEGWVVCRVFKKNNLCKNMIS
The settings on record: protein: recombinant; tags: GST; chain copies: 2; dsDNA, one strand shown. The method, boiled down: as §1

The target of another test is T8, GST-ANAC055(1-171) (Arabidopsis thaliana, UniProt Q9LDY8 1-171).
T8 sequence: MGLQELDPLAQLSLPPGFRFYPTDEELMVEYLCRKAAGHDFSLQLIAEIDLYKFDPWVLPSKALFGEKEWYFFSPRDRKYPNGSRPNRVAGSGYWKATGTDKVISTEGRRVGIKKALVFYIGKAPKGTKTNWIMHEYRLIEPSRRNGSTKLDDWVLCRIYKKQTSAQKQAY
The settings on record: protein: recombinant; tags: GST; chain copies: 2; dsDNA, one strand shown. The method, boiled down: as §1

Chain of GST-WRKY1(266-371) (Q9SI37 266-371): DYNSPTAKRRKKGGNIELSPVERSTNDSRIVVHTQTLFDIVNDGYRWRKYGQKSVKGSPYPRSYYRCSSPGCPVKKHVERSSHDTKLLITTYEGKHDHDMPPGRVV
Chain of GST-NTL6(1-168) (Q9SCK6 1-168): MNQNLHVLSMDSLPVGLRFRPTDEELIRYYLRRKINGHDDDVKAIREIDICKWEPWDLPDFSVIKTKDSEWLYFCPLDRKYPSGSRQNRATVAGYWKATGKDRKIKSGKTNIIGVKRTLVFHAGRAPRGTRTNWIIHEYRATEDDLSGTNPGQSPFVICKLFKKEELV

Take ACTGGTCA: the binding signal in the test with GST-ANAC092(1-176) is 0.127 E-score; with GST-WRKY1(266-371), 0.433 E-score.
As to CTGACCCA, the binding signal with GST-WRKY1(266-371) amounted to 0.401 E-score.
Turning to CGTCAACC, the binding signal in the test with GST-ANAC092(1-176) worked out at 0.0573 E-score; in test [1], 0.0571 E-score; with GST-WRKY1(266-371), 0.435 E-score.
AGTGGTCA: in the test with GST-WRKY1(266-371), the binding signal came to 0.436 E-score.
For GGGTCAAC, the binding signal in the test with GST-ANAC092(1-176) was 0.0723 E-score; in test [1], 0.0889 E-score; in the test with GST-WRKY1(266-371) it was 0.493 E-score.
For the sequence AAGTCAGC, the binding signal in the test with GST-NTL6(1-168) was 0.14 E-score; with GST-WRKY1(266-371) it was 0.459 E-score.
In the case of CCCTTGAC, the binding signal in the test with GST-ANAC092(1-176) stood at 0.0597 E-score; with GST-NTL6(1-168) it was 0.0561 E-score; in the test with GST-ANAC019 NAC domain, 0.0511 E-score; with GST-NAP(1-166), 0.067 E-score; with GST-NTL8 NAC domain, 0.151 E-score; in the test with GST-WRKY1(266-371), 0.459 E-score.
As for GGTCAACC, the binding signal stood at 0.144 E-score with GST-ANAC092(1-176); 0.0527 E-score with GST-ANAC019 NAC domain; 0.0896 E-score with GST-ATAF1 NAC domain; 0.061 E-score in test [1]; 0.491 E-score with GST-WRKY1(266-371).
With AGGTCAGA, the binding signal with GST-NTL6(1-168) amounted to 0.0962 E-score; in the test with GST-WRKY1(266-371), 0.449 E-score.
Consider AAAGTCAG, for which the binding signal with GST-ANAC092(1-176) is 0.1 E-score; with GST-ANAC019 NAC domain, 0.0919 E-score; with GST-ATAF1 NAC domain it was 0.0653 E-score; with GST-NST2(1-184), 0.085 E-score; with GST-WRKY1(266-371), 0.461 E-score.
On to CTAAGTCA, for which the binding signal amounted to 0.146 E-score in the test with GST-NTL6(1-168) and 0.413 E-score with GST-WRKY1(266-371).
Consider ACTTGACC, for which the binding signal in the test with GST-ANAC092(1-176) came to 0.0892 E-score; with GST-ANAC019 NAC domain, 0.05 E-score; in [1], 0.0507 E-score; with GST-NST2(1-184) it was 0.11 E-score; with GST-NTL8 NAC domain, 0.0948 E-score; in the test with GST-WRKY1(266-371) it was 0.47 E-score.
For AAAGGTCA, the binding signal was determined as 0.0939 E-score with GST-ANAC092(1-176); 0.106 E-score in the test with GST-ANAC055(1-171); 0.137 E-score with GST-ATAF1 NAC domain; 0.0795 E-score in test [1]; 0.154 E-score with GST-NTL8 NAC domain; 0.424 E-score with GST-WRKY1(266-371).
CTGACCGA: in the test with GST-WRKY1(266-371), the binding signal stood at 0.439 E-score.
Take TGACCTAA: the values for the binding signal in the test with GST-NTL6(1-168) and in the test with GST-WRKY1(266-371) were 0.0566 E-score and 0.419 E-score, respectively.
As for TGACCAAA, the binding signal with GST-ANAC092(1-176) stood at 0.0758 E-score; in test [1], 0.126 E-score; in the test with GST-WRKY1(266-371), 0.457 E-score.
Take GCATTGAC: the binding signal with GST-ANAC092(1-176) is 0.0797 E-score; in the test with GST-ATAF1 NAC domain, 0.0849 E-score; with GST-NST2(1-184), 0.0561 E-score; with GST-WRKY1(266-371), 0.47 E-score.
Regarding CTGACCGC, the binding signal with GST-ANAC092(1-176) worked out at 0.0725 E-score; in the test with GST-WRKY1(266-371) it was 0.425 E-score.
With CTGACTTA, the binding signal in the test with GST-NTL6(1-168) is 0.195 E-score; with GST-WRKY1(266-371), 0.42 E-score.
Turning to GTCAATGA, the figures for the binding signal in the test with GST-NTL6(1-168) and in the test with GST-WRKY1(266-371) were 0.0646 E-score and 0.466 E-score, respectively.
Take CTCTTGAC: the binding signal with GST-ANAC092(1-176) is 0.059 E-score; with GST-ANAC019 NAC domain, 0.0833 E-score; with GST-ATAF1 NAC domain, 0.0783 E-score; in the test with GST-NAP(1-166), 0.0978 E-score; in the test with GST-WRKY1(266-371), 0.449 E-score.
Take GCGTGGAC: the binding signal in the test with GST-ANAC092(1-176) turned out to be 0.0916 E-score; in the test with GST-ANAC019 NAC domain, 0.0892 E-score; in [1], 0.19 E-score; with GST-WRKY1(266-371) it was 0.404 E-score.
For the sequence AGTCAAGA, the binding signal came to 0.0587 E-score in the test with GST-NTL6(1-168) and 0.471 E-score with GST-WRKY1(266-371).
As to GGGTCAAA, the binding signal with GST-ANAC092(1-176) stood at 0.0694 E-score; with GST-NST2(1-184) it was 0.0921 E-score; with GST-WRKY1(266-371) it was 0.48 E-score.
Consider TGGGTCAA, for which the binding signal in the test with GST-ANAC092(1-176) was 0.156 E-score; in [1] it was 0.159 E-score; with GST-NTL8 NAC domain, 0.0706 E-score; with GST-WRKY1(266-371), 0.483 E-score.
For GGTTTGAC, the binding signal came to 0.131 E-score with GST-NTL6(1-168); 0.0692 E-score with GST-ANAC019 NAC domain; 0.162 E-score with GST-ANAC055(1-171); 0.171 E-score in the test with GST-ATAF1 NAC domain; 0.116 E-score in test [1]; 0.0603 E-score in the test with GST-NAP(1-166). The binding signal with GST-NST2(1-184) was 0.177 E-score; with GST-WRKY1(266-371) it was 0.483 E-score.
Consider CTGGTCAA, for which the binding signal came to 0.0676 E-score in the test with GST-ANAC092(1-176) and 0.488 E-score with GST-WRKY1(266-371).
Regarding GCGAAGAC, the binding signal worked out at 0.12 E-score in the test with GST-NTL6(1-168); 0.0689 E-score with GST-ANAC019 NAC domain; 0.0506 E-score with GST-ANAC055(1-171); 0.0548 E-score with GST-NAP(1-166); 0.109 E-score in the test with GST-NTL8 NAC domain; 0.404 E-score in the test with GST-WRKY1(266-371).
Regarding AGTCAAGG, the binding signal with GST-ANAC092(1-176) is 0.104 E-score; with GST-ANAC019 NAC domain, 0.0733 E-score; in test [1], 0.139 E-score; with GST-NAP(1-166), 0.0507 E-score; in the test with GST-NST2(1-184), 0.0876 E-score; with GST-WRKY1(266-371), 0.475 E-score.
